# Screens deposited in PubChem BioAssay by several laboratories.
# GC-B act: GC-B (human) receptor activation | hit rate 0.11% among 370,000 | AID 1920062 | activation, % at 10 µM | HEK293-GC-B cells, CNP EC30, cGMP TR-FRET; 0% at EC30 CNP, 100% saturating CNP;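 active = activation at 10 µM reaching about 35% in either raw or pattern-adjusted values, limit read from the data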
# ADAM10 inh: ADAM10 inhibition, QFRET primary screen; inhibition, % at 7 µM; recombinant ADAM10, EDANS/DABCYL FRET peptide cleavage, 3 h; O14672; hit rate 0.62% among 370,000;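 active = inhibition above a per-campaign cutoff equal to the mean of compounds falling between control-based bounds plus 3 SD, cut at about 20% in these data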
# ADAM17 inh: inhibits human ADAM17; recombinant ADAM17, EDANS/DABCYL FRET peptide cleavage; P78536; inhibition, % at 6.95 µM; hit rate 0.83% among 370,000; AID 720648;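 active = inhibition above the mean of compounds lying between control limits plus 3 SD, set per campaign, cut at about 8.5% in these data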
# FAS-TE inh: FAS thioesterase (human) inhibition | hit rate 0.67% among 360,000 | inhibition, % at 15 µM | recombinant FAS-TE, OMFH fluorogenic substrate, fluorescence endpoint | P49327 | AID 602261;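 active = compounds whose normalised, plate-corrected inhibition of enzyme fluorescence in the single-dose primary screen is 50% or more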
# GC-A act: GC-A (human) enzyme activation | P16066 | HEK293 GC-A cells, cGMP TR-FRET, EC30 ANP; 0% at EC30 ANP, 100% saturating ANP | activation, % at 10 µM | hit rate 0.14% among 370,000 | AID 1671463; in the data active = activation above about 40%
# Hits are given with their value; 0 = inactive; - = not tested or not shown. Compounds with a hit are over-represented: about 2% of the library has one in this group of screens.
SMILES,GC-B act,ADAM10 inh,ADAM17 inh,FAS-TE inh,GC-A act
CC(C)Cc1nc(N2CCN(C(=O)c3ccco3)CC2)c(C#N)c2c1CCCC2,119,0,0,0,0
CCC[C@H]1[C@H](N)CC[C@@]23CCCN2C(=O)CCC[C@@H]13,0,0,0,-,0
Cc1ccc(Nc2c(-c3ccccc3O)nc3ncccn23)cc1,0,0,0,0,54
Cc1ccc2nc(NC(=O)C3CCCN(S(=O)(=O)c4cccnc4)C3)sc2c1 (centres undefined),0,0,0,0,48
COC(=O)c1cc(=O)nc(NN=C(C)C)s1,0,0,0,-,0
CCCCCCc1c[nH]c2ccc(O)c(-c3ccccc3)c12,0,0,0,-,0
Cc1cc([N+](=O)[O-])nn1CC(=O)N1CCc2ccccc2C1,0,0,0,0,0
CCc1nccn1CC(=O)c1ccc(O)c(O)c1,0,0,0,-,0
COc1ccccc1-c1cc(-c2ccc(O)cc2)nc(N)c1C#N,0,0,0,0,41
COc1ccc2c(c1)CNC2CS(=O)(=O)NCc1ccccc1 (centres undefined),0,0,0,-,0
CC(C)c1ccc(S(=O)(=O)Nc2ccc(-n3cnnn3)cc2)cc1,0,0,0,0,0
O=C1C=CC(=O)N1CCCCCCCCCCN1C(=O)C=CC1=O,44,0,0,0,0
COc1ccc(N(CC(O)Cn2c(C)nc3ccccc32)S(=O)(=O)c2ccc(C)cc2)cc1 (centres undefined),0,0,0,0,0
Cc1cccc(-n2nc3c(c2NC(=O)c2ccco2)CSC3)c1C,0,0,9.1,0,0
O=C(CCSCc1ccccc1F)N1CCN(c2ccccn2)CC1,0,0,0,0,0
COc1ccc2c(c1)CCCN2C(=O)C1CCCN(S(=O)(=O)c2c(C(C)C)cc(C(C)C)cc2C(C)C)C1 (centres undefined),0,0,0,-,0
CCCCOc1ccc(C(=O)NCC(=O)OC2CCOC2=O)cc1 (centres undefined),0,0,0,0,57
COc1ccc(-c2cc(C3CCN(Cc4cccc(C(F)(F)F)c4)CC3)[nH]n2)cc1,0,23.9,12.3,0,0
S=C(Nc1ccc(Cl)c(Cl)c1)NC1CCN(Cc2ccccc2)CC1,0,20,0,0,0
NC(CCc1ccccc1)c1csc(NC(=O)NCCc2ccccc2)n1 (centres undefined),0,0,0,0,0
Cc1ccc(C(=O)CCS(=O)(=O)c2ccc(Cl)cc2)cc1,0,0,0,0,52
O=C(OCC#CCSc1nnc(-c2cccc3ccccc23)o1)c1ccc(OC(F)F)cc1,0,0,0,-,0
Cc1c(NC(=O)c2cc3c(s2)-c2ccccc2OC3)cccc1[N+](=O)[O-],59,0,0,0,0
O=C(/C=C/c1cc([N+](=O)[O-])ccc1OC(F)F)Nc1cccc(OC(F)F)c1,0,0,0,0,0
Cn1c(=O)c2c(nc(NCC3CCCO3)n2Cc2cccc(Br)c2)n(C)c1=O (centres undefined),38,0,0,0,0
SMILES,GC-B act,ADAM10 inh,ADAM17 inh,FAS-TE inh,GC-A act
O=C(O)c1ccccc1C(=O)Nc1ccccc1NC(=O)c1ccccc1C(=O)O,0,0,0,0,0
CN1CCN(C(=S)c2ccc(-c3cc(Cl)ccc3Cl)o2)CC1,50,0,0,0,0
O=C(NCC(c1ccccc1)c1ccccc1)[C@H](Cc1c[nH]c2ccccc12)NC1(C(=O)NC2CCCCC2)CCCC1,0,0,0,-,0
CN(Cc1ccccc1F)C(=O)C1CCCN(c2ncccn2)C1 (centres undefined),0,0,0,-,0
Cc1nn(-c2ccccc2)c2sc(C(=O)NCc3ccc4c(c3)OCO4)cc12,0,0,0,-,0
Cc1cccc(C(=O)Nc2nc3ncccn3c2-c2ccccc2)c1,0,0,0,-,0
O=C1NC(Cc2ccc(O)cc2)c2nc3cc(F)c(F)cc3c(=O)n2-c2cc3ccccc3cc21 (centres undefined),38,0,0,0,0
COC(=O)c1cc(-c2cccc(C(F)(F)F)c2)c(=O)n2c1CCC2,0,0,0,-,0
COC(=O)COc1ccc2cc(-c3ccccc3)c(=O)oc2c1,0,0,0,0,43
CCCC(=O)N1CCC[C@]2(CC[C@H](CCC(=O)OCC)O2)C1,0,0,0,-,0
C[C@@H]1CCN(C2CC2)S(=O)(=O)c2c(cccc2N2CC[C@@H](O)C2)O1,0,0,0,-,0
CC(C)(C)OC(=O)NCCCCCNC(=O)c1nc[nH]c1C(=O)NCc1ccc(CNC(=O)OC(C)(C)C)cc1,0,22.6,12.4,0,0
CCOC(=O)[C@@]12CN(C(=O)OC(C)(C)C)CC=C1N(Cc1ccc(OC)cc1)C(=O)[C@H]2CC(=O)N1CCN(C(=O)c2ccco2)CC1,0,0,0,-,0
Nc1[nH]c(C(=O)c2ccccc2)c(-c2ccc(Cl)cc2)c1C(=O)NCCC1=CCCCC1,0,0,0,-,0
C#CCn1c(=NC(=O)c2ccc(S(=O)(=O)N3CCCc4ccccc43)cc2)sc2cc(S(N)(=O)=O)ccc21,0,0,0,0,0
C[C@H](CO)N1C[C@H](C)[C@H](CN(C)C(=O)Nc2cccc(F)c2)OCc2cnnn2CCCC1=O,0,0,0,-,0
O=C(COC(=O)C1CCN(S(=O)(=O)c2ccc3c(c2)OCCO3)CC1)NC1CCCCC1,0,0,0,0,0
O=c1oc2c(O)c(O)cc3c(=O)oc4c(O)c(O)cc1c4c23,-,-,-,84,-
COc1ccc(-c2cc(C(=O)N/N=C/c3ccc4c(c3)OCO4)c3ccccc3n2)c(OC)c1,0,0,0,50.8,0
Cc1ccc(S(=O)(=O)CCC(=O)NCc2ccc(Cl)cc2)cc1,0,0,0,0,0
O=C(CSc1ccccn1)Nc1nc2ccccc2s1,0,0,0,0,0
Cc1ccc([N+](=O)[O-])cc1N(CC(=O)Nc1ccc(S(=O)(=O)Nc2cccc(C(F)(F)F)c2)cc1)S(C)(=O)=O,0,49,25,0,0
COc1ccc(Nc2c(-c3ccc(C)cc3)nc3cnccn23)cc1,48,0,0,0,46
CNC(=S)N(Cc1cccs1)Cc1cc2cc(OC)c(OC)cc2[nH]c1=O,0,0,0,0,0
Cc1ccc(S(=O)(=O)CCC(=O)c2ccc(F)cc2)cc1,0,0,0,0,71
